TRb SRC2 PPI: qHTS for Inhibitors of the Interaction of Thyroid Hormone Receptor and Steroid Receptor Coregulator 2. Potency, µM (highest dose often 106 µM), most hits filed as inhibitors. Thyroid hormone receptor beta (Homo sapiens), P10828. hit rate 0.065% among 280,000. TRbeta-SRC2 peptide binding, fluorescence polarization; receptor liganded with 1 µM T3; note: nearly all actives have a fitted effect of over 50% in size
Target sequence (P10828 whole entry, looked up): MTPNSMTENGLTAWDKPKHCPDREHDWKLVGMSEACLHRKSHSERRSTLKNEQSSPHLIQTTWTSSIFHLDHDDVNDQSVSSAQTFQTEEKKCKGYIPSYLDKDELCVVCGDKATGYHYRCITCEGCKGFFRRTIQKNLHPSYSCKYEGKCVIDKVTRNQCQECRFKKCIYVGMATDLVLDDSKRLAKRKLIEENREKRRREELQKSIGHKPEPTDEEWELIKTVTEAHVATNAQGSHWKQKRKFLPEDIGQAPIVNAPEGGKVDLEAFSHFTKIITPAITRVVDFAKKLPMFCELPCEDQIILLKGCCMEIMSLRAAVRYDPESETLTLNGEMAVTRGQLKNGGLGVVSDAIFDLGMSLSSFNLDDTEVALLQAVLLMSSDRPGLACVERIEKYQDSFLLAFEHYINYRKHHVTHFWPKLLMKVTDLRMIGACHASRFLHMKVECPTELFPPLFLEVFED
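Each compound concentration gave % activity, normalized to unbound and bound Texas Red SRC2 controls, from polarization read after 5 hr ambient incubation with T3-loaded human TRb LBD.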
TR SRC2 fluor cs: Total Fluorescence Counterscreen for Inhibitors of the Interaction of Thyroid Hormone Receptor and Steroid Receptor Coregulator 2; TRb/SRC2 Texas Red total fluorescence interference; Potency, µM (doses to about 106 µM); hit rate 0.29% among 280,000; active = well fitted curve in either direction with a large enough effect; inconclusive = small, poorly fitted or top-dose-only effect
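Flags fluorescent or light-absorbing compounds by total fluorescence, S + 2P, at 555 nm excitation and 632 nm emission. Mixture: 20 nM Texas Red SRC2 peptide, 0.6 uM human TRb LBD, 1 uM T3, 5% DMSO; compound exposure 5 h at ambient temperature.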
RGS12 GoLoco inh: qHTS Assay for Inhibitors of RGS12 GoLoco Motif Activity (Red Fluorophore). Gai1:RGS12 GoLoco peptide FP, rhodamine, 10 min. Potency, µM (highest dose often 61.6 µM), actives largely listed as inhibitors. hit rate 0.44% among 230,000; active = well fitted inhibition curve with a large enough effect, not every such curve was filed as active; inactive = no such curve, though single readings can be large or run the other way; note: nearly all actives have a fitted effect of over 30% in size
Target sequence (P63096 whole entry, looked up): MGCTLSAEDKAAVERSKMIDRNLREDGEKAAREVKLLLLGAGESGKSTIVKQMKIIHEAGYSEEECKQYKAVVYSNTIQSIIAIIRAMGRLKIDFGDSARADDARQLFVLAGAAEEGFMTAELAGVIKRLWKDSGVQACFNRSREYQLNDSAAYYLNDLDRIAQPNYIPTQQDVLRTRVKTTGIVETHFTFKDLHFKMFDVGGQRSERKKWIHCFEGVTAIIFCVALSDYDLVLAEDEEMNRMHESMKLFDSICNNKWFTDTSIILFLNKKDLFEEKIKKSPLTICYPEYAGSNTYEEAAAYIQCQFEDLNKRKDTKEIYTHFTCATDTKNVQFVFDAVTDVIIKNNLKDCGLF
Tau fluor cs: Counterscreen qHTS for Inhibitors of Tau Fibril Formation, Fluorescence Polarization | tau K18 P301L Alexa594 fluorescence, heparin fibrillization | Potency, µM (titrated, usually from 57.7 µM) | hit rate 0.93% among 280,000; note: nearly all actives have a fitted effect of over 55% in size
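Human tau K18 P301L (15 uM unlabeled, 0.24 uM Alexa 594-labeled) in 100 mM sodium acetate pH 7 with 20 uM heparin, 6 hr at 37 C. ThT 30 uM added, 1 hr ambient; Alexa 594 FP and total fluorescence read at 555/632 nm.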
Tau FP inhib: qHTS for Inhibitors of Tau Fibril Formation, Fluorescence Polarization. Microtubule-associated protein tau (Homo sapiens), P10636. K18 P301L tau heparin fibrillization, Alexa594 FP, 6 h. Potency, µM (titrated, usually from 57.7 µM), usual class: inhibitors. hit rate 0.39% among 280,000. AID 1468, 2008; note: nearly all actives have a fitted effect of over 55% in size
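Steps: dispense K18 P301L tau (15 uM plus 0.24 uM Alexa 594 tracer, final) in pH 7 sodium acetate; add compound; add heparin (20 uM final); incubate 6 hr, 37 C; add ThT (30 uM final); after 1 hr ambient, read FP.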
Tau fibril ThT: qHTS for Inhibitors of Tau Fibril Formation, Thioflavin T Binding; Microtubule-associated protein tau (Homo sapiens), P10636; recombinant tau K18 P301L (four-repeat tau fragment), heparin-induced fibrillization, ThT fluorescence; Potency, µM (series often up to 57.4 µM), actives largely listed as inhibitors; hit rate 2.1% among 270,000; note: nearly all actives have a fitted effect of over 55% in size
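In this qHTS, human K18 P301L tau is incubated with compound and heparin for 6 hr at 37 C, and Thioflavin T fluorescence then reports fibril load.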
Large screens that a line does not name were inactive; [ ] = remark or other dose. Only some compounds are listed: those with a hit (about 3.2% of all), similar ones and a draw of the others. Unless noted, calls come from the whole dose curve; as a rule, active = well fitted curve in the direction sought with a large enough effect; inconclusive = small, poorly fitted or top-dose-only effect, or another doubt; inactive = no such curve, though single readings can be large; an effect the other way counts as inactive or inconclusive.

CCc1cccc2c(/C=N/NC(=O)c3cccc(S(=O)(=O)Nc4ccccc4Cl)c3)c[nH]c12	Tau fluor cs 11µM[quencher], Tau fibril ThT 14µM
O=c1c(-c2ccc(Cl)cc2)nc2cncnc2n1Cc1ccccc1Cl	none (no result: TRb SRC2 PPI, TR SRC2 fluor cs, Tau fluor cs, Tau FP inhib, Tau fibril ThT)
O=C1COc2ccc(-c3cc(-c4ccccc4)c4c(n3)-c3cc(Cl)ccc3OC4)cc2N1	Tau FP inhib inconclusive (no result: RGS12 GoLoco inh)
NS(=O)(=O)c1ccc(Nc2ccc([N+](=O)[O-])c3nonc23)cc1	Tau fibril ThT 15.8µM
Cc1ccccc1C(=O)Oc1ccc(Sc2ccc(O)cc2)cc1	Tau fluor cs 7.08µM[quencher], Tau FP inhib 25.1µM, Tau fibril ThT inconclusive
O=C(O)C1=CC(=C(c2ccc(O)c(C(=O)O)c2)c2ccc(O)c(C(=O)O)c2)C=CC1=O	TRb SRC2 PPI inconclusive, TR SRC2 fluor cs inconclusive, RGS12 GoLoco inh 2.8µM, Tau fluor cs inconclusive, Tau FP inhib inconclusive, Tau fibril ThT 32µM
Oc1ccc2ccccc2c1/C=N/Nc1nnc(-c2ncc[nH]2)c2ccccc12	Tau fluor cs 8.9µM[quencher], Tau FP inhib inconclusive, Tau fibril ThT 4µM
CC[n+]1ccccc1/C=C/c1ccc(N(C)C)cc1	Tau fibril ThT 14µM
CCOC(=O)c1c(NC(=O)c2cc(=O)c3cc(C)ccc3o2)sc2c1CCCC2	none (no result: RGS12 GoLoco inh)
COc1ccc(-c2cccc(NS(=O)(=O)c3cc(C)ccc3OC)c2)nn1	TR SRC2 fluor cs inconclusive (no result: RGS12 GoLoco inh)
CC(C)Cc1cc(C(=O)NCc2ccc(Cl)cc2)no1	none (no result: RGS12 GoLoco inh)
COc1ccc(/C=C\c2onc(C)c2S(=O)(=O)N2CCC(C(=O)Nc3cccc(Cl)c3)CC2)cc1	Tau FP inhib 14µM (no result: RGS12 GoLoco inh)
O=C(CSc1nnc(SCc2ccccc2)s1)N/N=C/C=C/c1ccco1	TR SRC2 fluor cs inconclusive, Tau FP inhib inconclusive, Tau fibril ThT inconclusive
Cc1ccc(C2=NN=C(NC(=O)CSc3nc(C)cc(C)n3)SC2)cc1	Tau FP inhib inconclusive, Tau fibril ThT 13µM
CN1/C(=C/C=C(C#N)C#N)C=Cc2ccccc21	TRb SRC2 PPI inconclusive, TR SRC2 fluor cs inconclusive, Tau fluor cs inconclusive, Tau FP inhib 25µM, Tau fibril ThT inconclusive
Cc1[nH]c2ccccc2c1/C=N/NC(=O)c1cccc(S(=O)(=O)Nc2ccccc2Cl)c1	Tau fluor cs 11µM[quencher], Tau FP inhib inconclusive, Tau fibril ThT inconclusive
Nc1c(N2CCOCC2)cc(Cl)c2nonc12	TRb SRC2 PPI inconclusive, Tau FP inhib inconclusive, Tau fibril ThT 15.8µM
COc1cc(NC(=O)Nc2ccc3c(c2)OCO3)cc(OC)c1OC	none
Cc1cc2oc(C(=O)Nc3c(C)n(C)n(-c4ccccc4)c3=O)cc(=O)c2cc1C	none (no result: RGS12 GoLoco inh)
COc1ccccc1-n1c(SCC(=O)NC2CCS(=O)(=O)C2)nc2cc([N+](=O)[O-])ccc21 (configuration not stated)	none
O=C(O)C(Oc1ccc(Cl)cc1)Oc1ccc(Cl)cc1	none (no result: RGS12 GoLoco inh, Tau fluor cs, Tau FP inhib, Tau fibril ThT)
Cc1cc(N2CCOCC2)c2c(N)cc(C)c(C)c2n1	Tau fibril ThT inconclusive
O=S(=O)(O)c1ccc(-c2nnc(-c3ccccn3)nc2-c2ccc(S(=O)(=O)O)o2)o1	none (no result: TRb SRC2 PPI, TR SRC2 fluor cs, Tau fluor cs, Tau FP inhib, Tau fibril ThT)
CC(C)Cc1ccc(C(C)C(=O)OCC(=O)c2c[nH]c3ccccc23)cc1 (configuration not stated)	Tau fluor cs inconclusive, Tau FP inhib 22µM
[O-][n+]1c2c(c3c4non(O)c4ccc31)CCCC2	Tau fluor cs inconclusive, Tau fibril ThT 14.1µM
O=C(Nc1ccc2c(c1)OCCO2)c1cc2sccc2n1Cc1ccc(F)cc1	Tau fluor cs inconclusive
CCOC(=O)C(C(=O)OCC)c1cc(Br)c2noc3c2c1C(=O)c1ccccc1-3	Tau fluor cs 2.51µM[quencher], Tau FP inhib 2.24µM, Tau fibril ThT 1.12µM
CCN(CC)CCNC(=O)c1ccc(CSc2nc3ccncc3n2Cc2cccc(F)c2)cc1	none (no result: RGS12 GoLoco inh)
N#Cc1cccc(-n2nnnc2-c2ccc3c(c2)OCO3)c1	none
COc1cc(/C=C2\SC(=O)NC2=O)ccc1Oc1ccc([N+](=O)[O-])cc1[N+](=O)[O-]	Tau fluor cs inconclusive, Tau fibril ThT 14µM
CCCCCCCCCCCCCCO	none (no result: RGS12 GoLoco inh, Tau fluor cs, Tau FP inhib, Tau fibril ThT)
C=CCc1cc(OC)c(O)c(C(=O)NCCO)c1	none (no result: RGS12 GoLoco inh, Tau fluor cs, Tau FP inhib, Tau fibril ThT)
COc1ccccc1C(=O)Nc1ccc2nc(N3CCC(C)CC3)cc(C)c2c1	Tau fluor cs 7.9µM[quencher], Tau fibril ThT 8.9µM (no result: RGS12 GoLoco inh)
CCCCCCCCCCCCCCC	none (no result: RGS12 GoLoco inh, Tau fluor cs, Tau FP inhib, Tau fibril ThT)
CCOc1ccc(CNC(=O)c2ccc3c(c2)sc2nc(-c4ccccc4)cn23)cc1	none (no result: RGS12 GoLoco inh)
CC(=O)Nc1ccc(SCC(CC(C)C)N2CCN(C)CCC2=O)cc1 (configuration not stated)	none (no result: RGS12 GoLoco inh, Tau fluor cs, Tau FP inhib, Tau fibril ThT)
NC1=Nc2cccc3cccc1c23	RGS12 GoLoco inh 20µM, Tau fibril ThT inconclusive
CC(=O)/C(N=Nc1ccc(C(=O)O)cc1)=C(\C)O	none
CS(=O)(=O)c1ccc(S(=O)CC(=O)Oc2ccc(Cl)cc2)c([N+](=O)[O-])c1 (configuration not stated)	Tau FP inhib inconclusive, Tau fibril ThT 3.5µM
CCN1CCN(Cc2ccc(NC(=O)c3cc(NC(=O)c4ccc5n[nH]nc5c4)cc(OC)c3)cc2C(F)(F)F)CC1	Tau FP inhib inconclusive
Cc1ccc(C2=NN=C(NC(=O)CSc3nnc4c5ccccc5n(C)c4n3)SC2)cc1	Tau FP inhib inconclusive, Tau fibril ThT 2.8µM
O=C(O)Cn1c(C(=O)Nc2nc(-c3ccccc3Cl)cs2)cc2ccccc21	none (no result: RGS12 GoLoco inh, Tau fluor cs, Tau FP inhib, Tau fibril ThT)
COc1ccc(/C=C2\SC(=O)NC2=S)cc1OC	Tau FP inhib inconclusive, Tau fibril ThT 8.9µM
Cc1c(C#N)c(O)n(CCO)c(=O)c1N=Nc1ccccc1	Tau fibril ThT 12.6µM
O=C(/C=C/c1cccc(F)c1)Nc1cc(S(=O)(=O)N2CCOCC2)ccc1N1CCCC1	none
CC(C)(C)C1CCc2onc(C(=O)Nc3sc4c(c3C(N)=O)CCCC4)c2C1 (configuration not stated)	Tau FP inhib inconclusive, Tau fibril ThT inconclusive (no result: RGS12 GoLoco inh)
NNc1cc([N+](=O)[O-])cc2c1C(=O)N(Cc1ccccc1)S2=O (configuration not stated)	Tau FP inhib inconclusive, Tau fibril ThT 25µM
Nc1nc(SC/C=C\c2ccccc2)c2[nH]cnc2n1	none (no result: TRb SRC2 PPI, TR SRC2 fluor cs, Tau fluor cs, Tau FP inhib, Tau fibril ThT)

From PubChem BioAssay
